Experimental data published in PubChem BioAssay (EPA / NIEHS).
Active and inactive are the calls of the source. The calls were made as follows: active = hit-call score of the fitted dose curve at least 0.9, where 1 is the maximum; inactive = score below 0.9.

Columns and labels:
Details in all cases: mRNA level, 48 h; actives raise or lower the signal
[1] = read-out: ABC Transporter (ABCC2), ABCC2 (gene 1244); assay: LTEA_HepaRG_ABCC2: Life Technologies and Expression Analysis (LTEA) Assay for ABC Transporter (ABCC2) using HepaRG (AID 2283464)
Outline: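 Differentiated HepaRG cells in serum-free induction medium exposed 48 h to eight half-log concentrations up to 100 uM, 0.5% DMSO, in duplicate. ABCC2 mRNA measured by qRT-PCR (TaqMan, Fluidigm), normalized to ACTB, GAPDH and POLR2A. Fitted in both directions against DMSO.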

[2] = read-out: Broad substrate specificity ATP-binding cassette transporter ABCG2 (Homo sapiens) (UniProt Q9UNQ0); assay: LTEA_HepaRG_ABCG2: Life Technologies and Expression Analysis (LTEA) Assay for ABC Transporter (ABCG2) using HepaRG (AID 2283465)
Outline: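 Differentiated HepaRG cells in serum-free induction medium were exposed for 48 h, in duplicate, to eight half-log concentrations up to 100 uM in 0.5% DMSO. ABCG2 mRNA was measured by TaqMan qRT-PCR, normalized to ACTB, GAPDH and POLR2A, and fitted bidirectionally versus DMSO.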

[3] = read-out: ATP-citrate lyase (ACLY), ACLY (gene 47); assay: LTEA_HepaRG_ACLY: Life Technologies and Expression Analysis (LTEA) Assay for ATP-citrate lyase (ACLY) using HepaRG (AID 2283466)
Outline: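 Differentiated human HepaRG cells in serum-free induction medium exposed 48 h, in duplicate, to eight half-log concentrations from 100 uM top in 0.5% DMSO; ACLY mRNA measured by qRT-PCR, normalized to ACTB, GAPDH, POLR2A, fitted bidirectionally versus DMSO.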

[4] = read-out: Peroxisomal acyl-coenzyme A oxidase 1 (ACOX1) gene, ACOX1 (gene 51); assay: LTEA_HepaRG_ACOX1: Life Technologies and Expression Analysis (LTEA) Assay for Peroxisomal acyl-coenzyme A oxidase 1 (ACOX1) gene using HepaRG (AID 2283467)
Outline: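 Differentiated human HepaRG cells were exposed in duplicate for 48 h in serum-free induction medium to eight half-log concentrations up to 100 uM in 0.5% DMSO. ACOX1 mRNA was then quantified by TaqMan qRT-PCR, normalized to ACTB, GAPDH and POLR2A.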

[5] = read-out: Alkaline Phosphatase, Placental (ALPP) gene, ALPP (gene 250); assay: LTEA_HepaRG_ALPP: Life Technologies and Expression Analysis (LTEA) Assay for Alkaline Phosphatase, Placental (ALPP) gene using HepaRG (AID 2283468)
Outline: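 HepaRG cells plated 48 h, then exposed in duplicate for 48 h in serum-free induction medium to 8-point half-log series from 100 uM in 0.5% DMSO. ALPP mRNA by TaqMan qRT-PCR, normalized to ACTB/GAPDH/POLR2A; bidirectional fit versus DMSO.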

[6] = read-out: Bcl-2 (BAD) gene, BAD (gene 572); assay: LTEA_HepaRG_BAD: Life Technologies and Expression Analysis (LTEA) Assay for Bcl-2 (BAD) gene using HepaRG (AID 2283469)
Outline: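 Differentiated human HepaRG cells in serum-free induction medium were exposed in duplicate for 48 h to eight concentrations (top 100 uM, half-log steps, 0.5% DMSO). BAD mRNA was quantified by qRT-PCR normalised to ACTB, GAPDH and POLR2A, with bidirectional fitting versus DMSO.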

[7] = read-out: Bcl-2 (BAX) gene, BAX (gene 581); assay: LTEA_HepaRG_BAX: Life Technologies and Expression Analysis (LTEA) Assay for Bcl-2 (BAX) gene using HepaRG (AID 2283470)
Outline: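 Differentiated HepaRG cells exposed 48 h in serum-free induction medium, eight half-log concentrations from 100 uM, in duplicate, 0.5% DMSO vehicle. BAX mRNA by TaqMan qRT-PCR, normalised to ACTB, GAPDH and POLR2A.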

[8] = read-out: adenosine kinase (ADK) gene, ADK (gene 132); assay: LTEA_HepaRG_ADK: Life Technologies and Expression Analysis (LTEA) Assay for adenosine kinase (ADK) gene using HepaRG (AID 2283471)
Outline: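 Read-out is ADK transcript level measured by qRT-PCR and normalised to three housekeeping genes. Cells are human HepaRG, dosed for 48 h at up to 100 uM in 0.5% DMSO. Gain or loss of signal is fitted against DMSO controls.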

[9] = read-out: Alpha-fetoprotein (AFP) gene, AFP (gene 174); assay: LTEA_HepaRG_AFP: Life Technologies and Expression Analysis (LTEA) Assay for Alpha-fetoprotein (AFP) gene using HepaRG (AID 2283472)
Outline: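 Differentiated human HepaRG cells exposed 48 h in serum-free induction medium, 8-point half-log series from 100 uM in 0.5% DMSO, duplicate. AFP mRNA by qRT-PCR, normalized to ACTB, GAPDH, POLR2A; bidirectional fit vs DMSO.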

[10] = read-out: BCL2L11 (gene 10018); assay: LTEA_HepaRG_BCL2L11: Life Technologies and Expression Analysis (LTEA) Assay for Bcl-2 (BCL2L11) gene using HepaRG (AID 2283473)
Outline: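 Differentiated human HepaRG cells were exposed 48 h in serum-free induction medium to eight half-log concentrations up to 100 uM in 0.5% DMSO, in duplicate. BCL2L11 mRNA was quantified by TaqMan qRT-PCR, normalized to ACTB, GAPDH and POLR2A; induction or repression fitted versus DMSO.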

[11] = read-out: Apolipoprotein A-V (APOA5) gene, APOA5 (gene 116519); assay: LTEA_HepaRG_APOA5: Life Technologies and Expression Analysis (LTEA) Assay for Apolipoprotein A-V (APOA5) gene using HepaRG (AID 2283474)
Outline: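 Differentiated HepaRG cells in serum-free induction medium, exposed 48 h in duplicate to eight half-log concentrations topping at 100 uM (0.5% DMSO). APOA5 mRNA by Fluidigm TaqMan qRT-PCR, normalized to ACTB, GAPDH and POLR2A; bidirectional fit versus DMSO.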

[12] = read-out: Apoptosis regulator Bcl-2 (Homo sapiens) (UniProt P10415); assay: LTEA_HepaRG_BCL2: Life Technologies and Expression Analysis (LTEA) Assay for Bcl-2 gene using HepaRG (AID 2283475)
Outline: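 Differentiated human HepaRG cells in serum-free induction medium exposed 48 h, in duplicate, to 8-point half-log series from 100 uM in 0.5% DMSO. BCL2 mRNA by qRT-PCR (TaqMan/Fluidigm), normalized to ACTB, GAPDH, POLR2A; bidirectional fit against DMSO.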

[13] = read-out: Caspase-3 (Homo sapiens) (UniProt P42574); assay: LTEA_HepaRG_CASP3: Life Technologies and Expression Analysis (LTEA) Assay for cysteine-aspartic acid protease (CASP3) using HepaRG (AID 2283477)
Outline: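 Differentiated HepaRG cells, plated 48 h, were treated in duplicate in serum-free induction medium for 48 h with eight half-log concentrations up to 100 uM in 0.5% DMSO. CASP3 mRNA measured by qRT-PCR, normalized to ACTB, GAPDH, POLR2A.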

[14] = read-out: Cytochrome P450 (CYP24A1), CYP24A1 (gene 1591); assay: LTEA_HepaRG_CYP24A1: Life Technologies and Expression Analysis (LTEA) Assay for Cytochrome P450 (CYP24A1) using HepaRG (AID 2283478)
Outline: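 HepaRG cells plated 48 h, then exposed in duplicate in serum-free induction medium for 48 h to 8-point half-log series from 100 uM in 0.5% DMSO. CYP24A1 mRNA by Fluidigm qRT-PCR, normalized to ACTB, GAPDH, POLR2A; bidirectional fit versus DMSO.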

[15] = read-out: Cytochrome P450 (CYP1A2), CYP1A2 (gene 1544); assay: LTEA_HepaRG_CYP1A2: Life Technologies and Expression Analysis (LTEA) Assay for Cytochrome P450 (CYP1A2) using HepaRG (AID 2283479)
Outline: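 Differentiated human HepaRG cells in serum-free induction medium exposed 48 hours in duplicate to 8 half-log concentrations from 100 uM, 0.5% DMSO. CYP1A2 mRNA quantified by qRT-PCR, normalized to ACTB, GAPDH and POLR2A; bidirectional fitting versus DMSO.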

[16] = read-out: cysteine-aspartic acid protease (CASP8), CASP8 (gene 841); assay: LTEA_HepaRG_CASP8: Life Technologies and Expression Analysis (LTEA) Assay for cysteine-aspartic acid protease (CASP8) using HepaRG (AID 2283480)
Outline: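 Differentiated human HepaRG cells, plated 48 h then switched to serum-free induction medium, were exposed in duplicate for 48 h to 8 half-log concentrations up to 100 uM in 0.5% DMSO. CASP8 mRNA was quantified by qRT-PCR, normalized to ACTB/GAPDH/POLR2A.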

[17] = read-out: Cytochrome P450 (CYP2B6), CYP2B6 (gene 1555); assay: LTEA_HepaRG_CYP2B6: Life Technologies and Expression Analysis (LTEA) Assay for Cytochrome P450 (CYP2B6) using HepaRG (AID 2283481)
Outline: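 Differentiated human HepaRG cells in serum-free induction medium, dosed in duplicate for 48 h over 8 half-log concentrations topping at 100 uM (0.5% DMSO). CYP2B6 mRNA measured by TaqMan qRT-PCR, normalized to ACTB, GAPDH, POLR2A; bidirectional fit versus DMSO.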

[18] = read-out: Cytochrome P450 2C19 (Homo sapiens) (UniProt P33261); assay: LTEA_HepaRG_CYP2C19: Life Technologies and Expression Analysis (LTEA) Assay for CYP2C19 using HepaRG (AID 2283482)
Outline: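 Differentiated HepaRG cells in serum-free induction medium exposed 48 h in duplicate, 8 concentrations from 100 uM by half-log steps in 0.5% DMSO. CYP2C19 mRNA measured by TaqMan qRT-PCR, normalized to ACTB, GAPDH, POLR2A. Bidirectional fit versus DMSO.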

[19] = read-out: CYP2C8 (gene 1558); assay: LTEA_HepaRG_CYP2C8: Life Technologies and Expression Analysis (LTEA) Assay for CYP2C8 using HepaRG (AID 2283483)
Outline: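 Differentiated human HepaRG cells were exposed for 48 h in serum-free induction medium to eight half-log concentrations up to 100 uM in 0.5% DMSO, in duplicate. CYP2C8 mRNA was measured by TaqMan qRT-PCR, normalized to ACTB, GAPDH and POLR2A, and fitted bidirectionally against DMSO.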

[20] = read-out: Bcl-2 (BID) gene, BID (gene 637); assay: LTEA_HepaRG_BID: Life Technologies and Expression Analysis (LTEA) Assay for Bcl-2 (BID) gene using HepaRG (AID 2283476)
Outline: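 Gene expression by qRT-PCR in HepaRG cells after 48 h exposure, duplicate wells, eight half-log concentrations topping at 100 uM in 0.5% DMSO. Normalized to ACTB, GAPDH, POLR2A; bidirectional fitting relative to DMSO.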

Measured: AC50

Broad substrate specificity ATP-binding cassette transporter ABCG2 (Homo sapiens), sequence (Q9UNQ0 whole entry, looked up): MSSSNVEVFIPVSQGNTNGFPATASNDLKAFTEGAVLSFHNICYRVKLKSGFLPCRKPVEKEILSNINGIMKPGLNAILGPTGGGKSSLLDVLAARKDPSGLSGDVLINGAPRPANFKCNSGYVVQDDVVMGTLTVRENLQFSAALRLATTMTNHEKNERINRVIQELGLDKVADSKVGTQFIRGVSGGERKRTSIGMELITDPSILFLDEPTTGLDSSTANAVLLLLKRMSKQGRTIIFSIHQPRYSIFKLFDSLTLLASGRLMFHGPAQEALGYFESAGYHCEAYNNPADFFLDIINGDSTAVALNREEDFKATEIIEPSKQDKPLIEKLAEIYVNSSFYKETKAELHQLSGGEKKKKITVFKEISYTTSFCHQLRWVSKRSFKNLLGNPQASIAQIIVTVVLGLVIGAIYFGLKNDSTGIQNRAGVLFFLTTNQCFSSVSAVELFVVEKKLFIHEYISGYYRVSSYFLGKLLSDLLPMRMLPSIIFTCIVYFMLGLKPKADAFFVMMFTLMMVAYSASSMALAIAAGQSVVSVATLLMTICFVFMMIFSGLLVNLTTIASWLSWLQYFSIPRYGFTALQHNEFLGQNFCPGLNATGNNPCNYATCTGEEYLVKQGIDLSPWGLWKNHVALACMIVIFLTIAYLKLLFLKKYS
Caspase-3 (Homo sapiens), sequence (P42574 whole entry, looked up): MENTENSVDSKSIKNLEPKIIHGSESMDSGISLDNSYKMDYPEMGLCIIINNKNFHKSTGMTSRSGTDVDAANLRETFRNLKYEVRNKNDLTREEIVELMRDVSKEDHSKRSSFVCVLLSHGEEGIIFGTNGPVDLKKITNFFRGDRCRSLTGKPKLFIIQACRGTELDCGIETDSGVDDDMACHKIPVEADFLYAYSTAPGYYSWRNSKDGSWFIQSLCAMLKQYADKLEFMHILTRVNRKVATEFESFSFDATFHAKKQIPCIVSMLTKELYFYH
Cytochrome P450 2C19 (Homo sapiens), sequence (P33261 whole entry, looked up): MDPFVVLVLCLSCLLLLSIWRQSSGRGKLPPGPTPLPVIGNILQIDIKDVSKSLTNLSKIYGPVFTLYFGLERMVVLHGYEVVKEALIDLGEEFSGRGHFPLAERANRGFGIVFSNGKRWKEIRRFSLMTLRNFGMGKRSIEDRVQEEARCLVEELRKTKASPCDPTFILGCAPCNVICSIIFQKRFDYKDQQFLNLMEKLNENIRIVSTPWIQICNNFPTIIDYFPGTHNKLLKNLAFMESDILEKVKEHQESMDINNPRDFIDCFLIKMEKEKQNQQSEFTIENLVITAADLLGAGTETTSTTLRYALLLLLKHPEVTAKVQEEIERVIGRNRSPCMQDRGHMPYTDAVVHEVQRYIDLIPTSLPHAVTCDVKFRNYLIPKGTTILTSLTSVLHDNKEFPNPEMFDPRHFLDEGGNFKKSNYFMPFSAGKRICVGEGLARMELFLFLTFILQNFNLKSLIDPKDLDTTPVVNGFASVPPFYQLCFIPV
Apoptosis regulator Bcl-2 (Homo sapiens), sequence (P10415 whole entry, looked up): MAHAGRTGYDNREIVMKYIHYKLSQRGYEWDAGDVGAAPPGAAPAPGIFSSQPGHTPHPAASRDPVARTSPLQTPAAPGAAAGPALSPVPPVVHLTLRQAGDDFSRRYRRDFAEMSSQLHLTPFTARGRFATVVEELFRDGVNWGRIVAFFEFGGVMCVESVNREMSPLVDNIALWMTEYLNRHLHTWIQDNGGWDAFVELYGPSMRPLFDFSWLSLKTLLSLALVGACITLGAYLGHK

CCCCOC(=O)CC(CC(=O)OCCCC)(OC(C)=O)C(=O)OCCCC
not listed: [20]
inactive: all other assays above

CN(C[C@@H](CC[N+]12CCC(C3CCCCC3)(CC1)CC2)c1ccc(Cl)c(Cl)c1)C(=O)c1cc(C(F)(F)F)cc(C(F)(F)F)c1
active: [1] 63.3 µM | [4] 63.5 µM | [5] 3.14 µM | [9] 23.2 µM | [11] 8.93 µM | [15] 11.5 µM | [17] 18 µM | [18] 29.9 µM | [19] 25.4 µM
not listed: [20]
inactive: all other assays above

NC(=O)c1nc(-c2cccc(-c3cc(F)ccc3OCC(F)(F)C(F)(F)F)c2)n[nH]1
active: [1] 89.8 µM | [2] 15.8 µM | [4] 81.4 µM | [8] 92.8 µM | [10] 74.2 µM
not listed: [5] | [15]
inactive: all other assays above

CCN(Cc1cccc(S(=O)(=O)O)c1)c1ccc(C(=C2C=CC(=[N+](CC)Cc3cccc(S(=O)(=O)O)c3)C=C2)c2ccccc2S(=O)(=O)[O-])cc1
not listed: [20]
inactive: all other assays above

O=C=NCCCCCCN=C=O
not listed: [5] | [15] | [20]
inactive: all other assays above

C[C@]12CC[C@@H]3c4ccc(O)cc4CC[C@H]3[C@@H]1CC[C@H]2O
active: [2] 5.42 µM | [5] 50 µM | [9] 75.7 µM | [11] 50 µM | [17] 1.19 µM | [18] 3.77 µM | [19] 1.46 µM
not listed: [20]
inactive: all other assays above

Clc1cc(Cl)c2c(c1)N=C1CCCCCN1C2
active: [9] 25 µM | [15] 2.21 µM | [17] 6.27 µM | [19] 6.18 µM
not listed: [20]
inactive: all other assays above

CCCCCc1ccc(N)cc1
active: [17] 18.8 µM | [19] 18.7 µM
not listed: [5] | [15]
inactive: all other assays above

CC1=CC(=O)/C(=C(/C)O)C(=O)O1
not listed: [5] | [15]
inactive: all other assays above

c1ccc2n[nH]nc2c1
not listed: [1]
inactive: all other assays above

O=C(O)c1ccccc1-n1cc(C(=O)O)c(=O)c2cc(Nc3c(F)cc(F)cc3Cl)c(Cl)cc21
active: [1] 10.6 µM | [17] 11.2 µM | [18] 5.7 µM | [19] 7.91 µM
not listed: [5] | [15] | [20]
inactive: all other assays above

CCCCCCCCOc1ccc(C(=O)c2ccccc2)c(O)c1
active: [17] 50 µM
not listed: [5] | [15]
inactive: all other assays above

CCO[Si](CCCNC(N)=O)(OCC)OCC
not listed: [5] | [15] | [20]
inactive: all other assays above
